Data taken from PubChem BioAssay (NCI).
The panel holds about 79,000 compounds, 15% with a hit somewhere; the sample as a whole holds those more often. Calls of active or inactive are those of the source. No stated cut-off is given here; in the data, active means growth inhibition above about 70%; inactive means the rest.

Test: NCI Yeast Anticancer Drug Screen. Data for the rad50 strain (AID 155);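 further: 0% = growth of vehicle-only cultures of the same strain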
Details: S. cerevisiae rad50 strain growth inhibition, active compounds read high
Experimental: Growth inhibition of yeast strains with defined genetic alterations is measured as a screen for potential anti-cancer activity. Selected strains with alterations in DNA damage repair or cell cycle control were exposed to compounds and growth inhibition was measured relative to vehicle treated controls. The strain used in this assay is rad50

[1] = at 5.0 µM (retest, dose inferred, filed as 0.5)
[2] = at 50.0 µM (retest, dose inferred, filed as 5.0)

Measured: growth inhibition

COC(=O)c1ccc(CCC2=CC(=O)C(Br)=CC2=O)cc1
inactive: at 1.2 µM -3% | at 3.7 µM 14% | [1] 12% | at 11.0 µM 15% | at 33.0 µM 18% | at 50.0 µM 61.1% | at 100.0 µM 34%
active: [2] 99%

FC(F)(F)c1cc(NC(=S)N2c3ccccc3-n3cccc3C2c2cccnc2)cc(C(F)(F)F)c1 (stereo not given)
inactive: at 1.2 µM -13% | at 3.7 µM -3% | [1] 10% | at 11.0 µM 9% | at 33.0 µM 3% | [2] 57% | at 100.0 µM 2%
active: at 50.0 µM 74.7%

C[S+](C)C1(c2ccccc2)C(=O)c2ccccc2C1=O
inactive: at 1.2 µM 1% | at 3.7 µM 7% | [1] 7% | at 11.0 µM 18% | at 33.0 µM 42%
active: [2] 76% | at 50.0 µM 77% | at 100.0 µM 72%

CCCCCCCCCCCCCCC(C(=O)[O-])[n+]1ccccc1 (stereo not given)
inactive: at 1.2 µM 3% | at 3.7 µM 9% | [1] 9% | at 11.0 µM 3% | at 33.0 µM 4% | [2] 20%
active: at 50.0 µM 98.5% | at 100.0 µM 97%

Cn1c(N)nc(-c2ccc(Cl)cc2)c1SSc1c(-c2ccc(Cl)cc2)nc(N)n1C
inactive: at 1.2 µM -9% | at 3.7 µM -17% | [1] -13% | at 11.0 µM 6% | [2] 15%
active: at 33.0 µM 73% | at 50.0 µM 95.5% | at 100.0 µM 97%
